The inhibition is the change of the read-out against control, counted positive when it falls.

The source of these data is ChEMBL document CHEMBL1961873, “Compounds: GSK PKIS; Assays: Nanosyn kinase panel” (2012).

For assay [1], the target named is Ribosomal protein S6 kinase alpha-6 (Homo sapiens) (UniProt Q9UK32). The conditions noted are these: at 1 µM.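 Further: each value is a mean inhibition of RSK4 from a GSK PKIS panel screen.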
Assay [2] deals with T1, Serine/threonine-protein kinase Sgk1 (Homo sapiens) (UniProt O00141).
T1 sequence (whole entry): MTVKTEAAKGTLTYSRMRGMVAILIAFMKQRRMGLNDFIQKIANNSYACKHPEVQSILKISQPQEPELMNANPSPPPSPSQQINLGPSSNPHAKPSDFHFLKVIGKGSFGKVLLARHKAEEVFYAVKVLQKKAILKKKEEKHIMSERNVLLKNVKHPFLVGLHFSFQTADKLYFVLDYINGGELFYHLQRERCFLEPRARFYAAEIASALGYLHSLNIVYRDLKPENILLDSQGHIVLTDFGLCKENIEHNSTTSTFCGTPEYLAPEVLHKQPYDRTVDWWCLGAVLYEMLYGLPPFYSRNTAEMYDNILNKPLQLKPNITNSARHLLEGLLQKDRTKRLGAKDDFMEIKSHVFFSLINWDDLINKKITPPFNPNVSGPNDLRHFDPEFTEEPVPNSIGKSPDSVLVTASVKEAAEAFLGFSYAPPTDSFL
Conditions: at 0.1 µM.

Assay [3] has as its target T1, Serine/threonine-protein kinase Sgk1 (Homo sapiens). The conditions noted are these: at 1 µM.
For assay [4], the target named is T2, Serine/threonine-protein kinase Sgk2 (Homo sapiens) (UniProt Q9HBY8).
T2 sequence (whole entry): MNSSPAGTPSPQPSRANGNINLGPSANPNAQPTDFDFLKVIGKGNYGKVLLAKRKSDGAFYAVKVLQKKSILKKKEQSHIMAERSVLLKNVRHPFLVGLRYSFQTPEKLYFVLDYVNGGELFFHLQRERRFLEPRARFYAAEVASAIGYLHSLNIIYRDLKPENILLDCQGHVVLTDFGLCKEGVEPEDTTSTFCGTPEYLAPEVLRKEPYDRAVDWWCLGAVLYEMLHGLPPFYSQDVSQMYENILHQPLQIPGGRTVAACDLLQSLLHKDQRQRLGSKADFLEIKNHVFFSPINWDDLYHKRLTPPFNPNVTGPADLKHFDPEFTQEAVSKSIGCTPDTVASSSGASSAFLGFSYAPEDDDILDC
The conditions noted are these: at 0.1 µM.

The target in assay [5] is T2, Serine/threonine-protein kinase Sgk2 (Homo sapiens). The conditions noted are these: at 1 µM.
The target of assay [6] is T3, Serine/threonine-protein kinase Sgk3 (Homo sapiens) (UniProt Q96BR1).
T3 sequence (whole entry): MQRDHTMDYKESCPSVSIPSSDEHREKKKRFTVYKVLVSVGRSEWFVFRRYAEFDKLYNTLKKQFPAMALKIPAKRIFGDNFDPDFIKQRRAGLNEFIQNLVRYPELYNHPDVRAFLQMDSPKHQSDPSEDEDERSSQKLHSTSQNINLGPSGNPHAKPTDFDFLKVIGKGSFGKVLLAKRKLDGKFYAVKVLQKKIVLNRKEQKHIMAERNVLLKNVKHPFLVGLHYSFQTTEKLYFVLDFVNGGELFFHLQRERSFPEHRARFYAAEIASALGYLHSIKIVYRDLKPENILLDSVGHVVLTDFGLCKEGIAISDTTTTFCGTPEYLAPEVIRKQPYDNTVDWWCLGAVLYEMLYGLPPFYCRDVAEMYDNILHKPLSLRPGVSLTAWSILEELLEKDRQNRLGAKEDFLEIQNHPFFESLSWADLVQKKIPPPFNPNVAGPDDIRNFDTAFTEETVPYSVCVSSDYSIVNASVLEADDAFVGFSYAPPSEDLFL
The conditions noted are these: at 0.1 µM.

For assay [7], the target named is T3, Serine/threonine-protein kinase Sgk3 (Homo sapiens). Conditions: at 1 µM.
Assay [8] addresses 5'-AMP-activated protein kinase catalytic subunit alpha-1 (Homo sapiens) (UniProt Q13131). The conditions noted are these: at 0.1 µM.
Assay [9] shares this target. Conditions: at 1 µM.
In assay [10] the target is 5'-AMP-activated protein kinase catalytic subunit alpha-2 (Homo sapiens) (UniProt P54646). The conditions noted are these: at 0.1 µM.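 Further: mean inhibition measured on the AMPK complex of alpha2, beta1 and gamma1 subunits.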
5'-AMP-activated protein kinase catalytic subunit alpha-2 (Homo sapiens), sequence (P54646 whole entry, looked up): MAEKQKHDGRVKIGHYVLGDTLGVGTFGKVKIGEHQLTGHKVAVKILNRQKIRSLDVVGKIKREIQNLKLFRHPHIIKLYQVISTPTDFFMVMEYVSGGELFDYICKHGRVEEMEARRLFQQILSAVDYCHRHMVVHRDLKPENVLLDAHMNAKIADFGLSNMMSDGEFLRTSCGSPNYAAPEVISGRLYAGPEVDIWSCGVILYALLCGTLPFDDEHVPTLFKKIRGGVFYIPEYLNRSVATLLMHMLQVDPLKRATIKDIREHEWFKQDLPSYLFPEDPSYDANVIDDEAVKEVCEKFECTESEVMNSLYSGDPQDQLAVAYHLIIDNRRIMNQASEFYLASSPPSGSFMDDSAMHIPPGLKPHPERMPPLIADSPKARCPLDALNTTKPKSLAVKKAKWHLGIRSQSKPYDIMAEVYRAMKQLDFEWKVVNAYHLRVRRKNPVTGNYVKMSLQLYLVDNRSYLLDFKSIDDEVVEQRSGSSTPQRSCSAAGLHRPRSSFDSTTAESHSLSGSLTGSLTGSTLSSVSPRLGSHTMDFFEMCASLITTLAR

Structures are written as SMILES.

5'-AMP-activated protein kinase catalytic subunit alpha-1 (Homo sapiens), sequence (Q13131 whole entry, looked up): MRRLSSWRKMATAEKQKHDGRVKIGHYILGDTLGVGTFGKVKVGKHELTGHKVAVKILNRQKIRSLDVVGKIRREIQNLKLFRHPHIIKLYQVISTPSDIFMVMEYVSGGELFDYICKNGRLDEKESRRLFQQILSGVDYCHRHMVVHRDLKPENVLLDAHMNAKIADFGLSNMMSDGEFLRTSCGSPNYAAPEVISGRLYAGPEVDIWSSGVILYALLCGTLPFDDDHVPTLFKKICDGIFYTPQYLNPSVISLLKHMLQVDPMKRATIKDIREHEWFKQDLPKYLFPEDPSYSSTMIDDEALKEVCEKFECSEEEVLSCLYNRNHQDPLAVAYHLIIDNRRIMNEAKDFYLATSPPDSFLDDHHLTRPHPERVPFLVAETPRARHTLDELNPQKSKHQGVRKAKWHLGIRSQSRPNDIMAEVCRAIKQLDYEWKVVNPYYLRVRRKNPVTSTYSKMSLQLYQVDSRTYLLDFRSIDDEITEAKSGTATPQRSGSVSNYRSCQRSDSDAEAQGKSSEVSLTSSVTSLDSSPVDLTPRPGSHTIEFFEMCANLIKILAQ
Ribosomal protein S6 kinase alpha-6 (Homo sapiens), sequence (Q9UK32 whole entry): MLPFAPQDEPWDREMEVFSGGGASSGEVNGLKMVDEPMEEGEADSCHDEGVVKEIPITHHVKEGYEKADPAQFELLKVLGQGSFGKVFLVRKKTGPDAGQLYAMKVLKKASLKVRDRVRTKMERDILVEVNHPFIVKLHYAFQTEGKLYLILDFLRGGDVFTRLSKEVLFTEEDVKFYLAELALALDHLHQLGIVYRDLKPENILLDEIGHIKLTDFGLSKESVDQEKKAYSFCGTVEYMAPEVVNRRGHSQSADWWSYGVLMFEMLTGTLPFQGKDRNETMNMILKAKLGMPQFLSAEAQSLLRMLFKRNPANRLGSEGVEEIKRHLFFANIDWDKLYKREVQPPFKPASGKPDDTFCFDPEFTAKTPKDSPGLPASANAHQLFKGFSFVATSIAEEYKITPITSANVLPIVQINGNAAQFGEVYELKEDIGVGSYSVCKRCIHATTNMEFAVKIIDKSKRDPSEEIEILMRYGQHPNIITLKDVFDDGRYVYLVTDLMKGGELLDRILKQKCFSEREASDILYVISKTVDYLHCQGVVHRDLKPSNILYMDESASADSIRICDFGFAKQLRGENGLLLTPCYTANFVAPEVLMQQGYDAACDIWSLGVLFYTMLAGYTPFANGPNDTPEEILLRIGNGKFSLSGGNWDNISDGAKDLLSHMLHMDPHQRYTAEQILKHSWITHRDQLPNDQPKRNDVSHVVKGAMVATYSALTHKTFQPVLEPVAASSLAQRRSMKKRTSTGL

As to `COc1cc(Nc2ncc(-c3ccccc3)o2)cc(OC)c1OC`, the inhibition in [1] is 6.6%; in [2], 1.24%; in [3], 5.44%; in [4], 3.15%; in assay [5] it was 1.18%; in assay [6], 0.24%. Also, the inhibition in [7] was 0.29%; in [8], 0.26%; in assay [9] it was 9.16%; in [10], 5%.
In the case of `CNC(=O)c1cncc(/C=C/c2c(C)cccc2C)c1`, the inhibition was 0.69% in assay [1]; 0.67% in assay [2]; 2.02% in [3]; 5.07% in assay [4]; -3.14% in assay [5]; -1.1% in assay [6]. The inhibition was 0.16% in assay [7], -0.07% in assay [8], 0.48% in assay [9] and -4.03% in [10].
As for `CN1CCN(CCCNc2nc3ccc(Oc4ccc(NC(=O)Nc5cc(C(F)(F)F)ccc5F)cc4)cc3[nH]2)CC1`, the inhibition in assay [1] is -0.1%; in assay [2], 4.51%; in assay [3], 5.49%; in assay [4], 0.79%; in assay [5] it was 1.09%; in assay [6], 3.14%. Besides, the inhibition in assay [7] was 0.75%; in [8], 1.09%; in assay [9], -0.25%; in assay [10], 2.94%.
`NC(=O)c1cc(-c2ccc(F)cc2)cc(-c2ccncc2)c1N`: the inhibition in assay [1] was 0.89%; in assay [2] it was 3.79%; in assay [3] it was 4.51%; in assay [4], 1.44%; in assay [5], 2.58%; in [6], 3.22%. In addition, the inhibition in assay [7] amounted to 5.96%; in assay [8], 2.78%; in assay [9] it was 2.57%; in [10], 2.54%.
For `C[C@@H](Oc1cc(-n2cnc3ccc(OCC4CCN(C)CC4)cc32)sc1C(N)=O)c1ccccc1Cl`, the inhibition in assay [1] came out at 42.4%; in assay [2] it was 2.62%; in [3], 4.04%; in assay [4], 4.94%; in [5], 3.37%; in [6], 2.38%. The inhibition was 3.66% in assay [7], 6.05% in assay [8], 24.5% in assay [9] and 8.96% in [10].
Turning to `Cc1nnc(-c2ccc(C)c(-c3ccc(C(=O)NCc4ccc(Cl)cc4)cc3)c2)o1`, the inhibition in assay [1] came to 2.38%; in assay [2], 5.07%; in assay [3], 3.26%; in assay [4] it was 2.67%; in [5], 6.19%; in assay [6], 1.38%. The inhibition in [7] stood at 5.66%; in assay [8], 2.95%; in [9], 3.4%; in [10] it was 3.74%.
Consider `COc1ccc2cc(-c3c(-c4ccncc4)nc(-c4ccc(S(C)(=O)=O)cc4C)n3C)ccc2c1`, for which the inhibition in assay [1] stood at 2.04%; in [2], 3.01%; in assay [3], 4.51%; in assay [4], 5.05%; in [5], 4.24%; in assay [6], 2.89%. Moreover, the inhibition in assay [7] is 4.29%; in [8], 3.65%; in [9], 2.77%; in [10], 4.21%.
Turning to `Fc1ccc(-c2ncn(C3CCNCC3)c2-c2ccnc(Oc3ccc(Oc4ccccc4)cc3)n2)cc1`, the inhibition in [1] is 3.14%; in [2] it was 1.53%; in assay [3] it was 2.46%; in assay [4] it was 3.23%; in [5], 3.39%; in assay [6], 4.76%. Further, the inhibition in assay [7] came out at 2.42%; in assay [8], 2.46%; in assay [9] it was 4.03%; in [10] it was 8.18%.
With `COc1ccc(-c2ccc3c(NC(=O)C4CC4)n[nH]c3n2)cc1`, the inhibition is 0.85% in assay [1]; 1.6% in assay [2]; 6% in [3]; 1.24% in [4]; 3.76% in assay [5]; 2.58% in [6]. Moreover, the inhibition is 3.92% in assay [7], 1.15% in assay [8], 2.02% in assay [9] and 0.53% in assay [10].
As to `c1ccc(-c2n[nH]cc2-c2ccnc(-c3ccc(OCCN4CCOCC4)cc3)c2)nc1`, the inhibition in [1] was -0.39%; in assay [2], 5.23%; in assay [3] it was 3.03%; in assay [4] it was 3.23%; in assay [5], -0.68%; in assay [6] it was 3.83%. The inhibition in assay [7] was 4.03%; in assay [8], 0.65%; in assay [9], -0.75%; in assay [10], 6.57%.
Regarding `Nc1nccc(-c2c(-c3ccc(F)cc3)ncn2C2CCC(O)CC2)n1` (stereo not given), the inhibition in assay [1] is 3.39%; in assay [2], -2.26%; in assay [3], -1.85%; in [4], -3.55%; in [5], 7.09%; in assay [6], 0.34%. The inhibition in [7] amounted to 1.61%; in [8] it was 3.45%; in assay [9], 0.93%; in [10], 0.71%.
Take `CS(=O)(=O)CCNCc1ccc(-c2ccc3ncnc(Nc4ccc(OCc5ccccc5)c(Br)c4)c3c2)o1`: the inhibition in assay [1] was -1.41%; in [2], 1.16%; in assay [3] it was 0.22%; in assay [4] it was 2.67%; in assay [5], 1.45%; in assay [6] it was 3.29%. Besides, the inhibition is 3.35% in assay [7], 2.94% in assay [8], 1.46% in assay [9] and 1.41% in assay [10].
For the molecule `COc1ccc2ncn(-c3cc(O[C@H](C)c4ccccc4Cl)c(C(N)=O)s3)c2c1`, the inhibition amounted to 3.6% in assay [1]; 2.42% in assay [2]; 2.1% in [3]; 0.49% in [4]; 2.09% in assay [5]; 3.92% in [6]. The inhibition in [7] was 5.77%; in assay [8], 2.16%; in assay [9], 2.45%; in assay [10] it was 2.54%.
In the case of `CN(c1ccc(NC(=O)Nc2c(Cl)cccc2Cl)cc1)c1ccnc(Nc2cccc(CS(C)(=O)=O)c2)n1`, the inhibition in assay [1] is 1.06%; in assay [2] it was 1.73%; in assay [3] it was 7.64%; in assay [4] it was 5.92%; in [5] it was 22.8%; in assay [6], 3.73%. The inhibition in assay [7] is 4.02%; in [8], 2.22%; in assay [9], 3.05%; in assay [10], -0.21%.
On to `C/C(Nc1ccc(S(N)(=O)=O)cc1)=C1/C(=O)Nc2ccccc21`, for which the inhibition in assay [1] amounted to 20.7%; in assay [2], 5.32%; in [3], 18.4%; in [4], 1.82%; in [5], 2.83%; in assay [6] it was 0.76%. For the same molecule, the inhibition came out at 2.1% in assay [7], 1.16% in [8], 9.79% in [9] and 3.01% in [10].
`CCc1nccc2c1nc(-c1nonc1N)n2CC`: the inhibition in assay [1] was determined as 0.92%; in assay [2] it was 0.21%; in assay [3] it was 3.23%; in assay [4] it was 0.23%; in assay [5] it was 9.51%; in assay [6] it was 2.62%. In addition, the inhibition is 7.73% in assay [7], 1% in assay [8], -1.23% in [9] and -1.43% in [10].
As to `Fc1ccc(-c2ncn(CCCN3CCOCC3)c2-c2ccncc2)cc1`, the inhibition in [1] was -0.21%; in [2], -0.45%; in assay [3], 0.64%; in [4], 1.89%; in assay [5], -4.02%; in assay [6] it was -1.19%. The inhibition was -1.33% in assay [7], 0.37% in assay [8], -1.12% in [9] and 0.28% in assay [10].
